In the library only some 2.6% were active in any assay of this set; here they are far more common.
Cruzain Triton: blocks cruzain activity in presence of Triton detergent. Potency, µM, most hits filed as inhibitors. hit rate 0.43% among 200,000. purified cruzain, Z-FR-AMC fluorescence, 0.01% Triton. AID 1478; further: nearly all actives have a fitted effect of over 40% in size
Target sequence (P25779 123-467 limits assumed): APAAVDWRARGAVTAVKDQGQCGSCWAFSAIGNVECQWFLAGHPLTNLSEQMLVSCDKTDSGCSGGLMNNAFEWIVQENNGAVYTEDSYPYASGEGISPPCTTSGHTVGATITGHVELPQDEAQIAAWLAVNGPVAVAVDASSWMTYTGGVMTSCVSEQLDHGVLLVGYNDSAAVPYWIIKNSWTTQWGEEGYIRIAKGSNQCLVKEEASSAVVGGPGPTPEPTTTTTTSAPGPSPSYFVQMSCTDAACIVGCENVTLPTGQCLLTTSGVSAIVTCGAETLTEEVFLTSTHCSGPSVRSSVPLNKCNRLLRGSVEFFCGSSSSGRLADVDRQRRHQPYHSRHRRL
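Purified cruzain (1.5 nM final) was preincubated with compounds for 15 min at room temperature in 100 mM sodium acetate pH 5.5, 5 mM DTT, 0.01% Triton X-100. Reaction started with 2 uM Z-FR-AMC; AMC fluorescence change over 60 s gave activity.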
Cruzain noTriton: inhibitors of Trypanosoma cruzi cruzain without detergent; P25779; purified cruzain, Z-FR-AMC fluorescence, no detergent; Potency, µM, usual class: inhibitors; hit rate 2.3% among 200,000; further: nearly all actives have a fitted effect of over 40% in size
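Detergent-free condition (0.00005% Triton X-100) in acetate buffer pH 5.5 with DTT. 1.5 nM enzyme and compound were pre-mixed 15 min, then 2 uM Z-FR-AMC substrate added; reaction progress from fluorescence change between first and third reads (60 s).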
Hits are given with their value; i = inactive; ? = inconclusive. The call rests on the fitted dose curve; in most records, active means well fitted curve in the direction sought with a large enough effect; inconclusive means small, poorly fitted or top-dose-only effect, or another doubt; inactive means no such curve, though single readings can be large; an effect the other way counts as inactive or inconclusive.

SMILES	Cruzain Triton	Cruzain noTriton
OC(CNCC1CCCO1)Cn1c2ccc(Cl)cc2c2cc(Cl)ccc21 (configuration not stated)	i	?
Cc1ccc(NC(=O)CSc2nnc(-c3ccc([N+](=O)[O-])cc3)o2)c(C)c1	i	i
Cc1[nH]c(=O)[nH]c(=O)c1CSc1nnc([C@@H](NC(=O)OC(C)(C)C)C(C)C)o1	i	i
Cc1ccccc1NC(=O)c1ccc(N(Cc2ccccc2)S(C)(=O)=O)cc1	i	i
CCC1CN(C(=O)N2CCC(C(=O)NCc3ccc(OC)cc3OC)CC2)c2cc(C)ccc2O1 (configuration not stated)	i	?
COc1ccc(Cl)cc1NC(=O)c1nn(C)c2c1CS(=O)(=O)c1ccccc1-2	i	i
Cc1ccc(C(=O)n2nc(C)c(S(=O)(=O)N3CCOCC3)c2C)cc1C	i	i
COC(=O)c1ccc(-n2c(C)cc(-c3csc(NC(=O)c4ccc(S(=O)(=O)N(C)C)cc4)n3)c2C)cc1	i	4µM
O=C(Nc1nc(-c2cccs2)cs1)c1cc2ccccc2oc1=O	i	i
Cc1ccc(C(=O)NCc2ccc3c(c2)CCN3C(=O)c2ccc(C)cc2)cc1	i	i
O=C(c1ccc2c(c1)N(Cc1ccccc1)C(=O)c1ccccc1S2(=O)=O)N1CCN(c2ccccc2)CC1	i	i
O=C(Cn1cnc2cc([N+](=O)[O-])ccc2c1=O)Nc1ccc2c(c1)CCC2	i	16µM
Cc1ccc(S(=O)(=O)c2nnn3c2nc(NCc2ccc4c(c2)OCO4)c2sccc23)cc1C	i	25µM
COc1ccc(-c2cc3nc(C)c(CCC(=O)N4CCN(c5ccccc5F)CC4)c(C)n3n2)c(OC)c1	i	i
Cc1cc(OC(C)C(=O)N(Cc2ccco2)Cc2ccccc2F)cc(C)c1Cl (configuration not stated)	i	i
O=C(Cn1nnc(-c2cccc(C(F)(F)F)c2)n1)NC(=O)NCc1ccco1	i	16µM
CN(C)c1ncc2nc(CCc3ccccc3)c(=O)n(CCC#N)c2n1	i	i
Cc1cc2nc(-c3cc(NC(=O)c4cc5ccccc5o4)ccc3Cl)oc2cc1C	i	12.6µM
O=C(O)c1cc2c(cc1S(=O)(=O)O)[C@H]1[C@@H](C3[C@H]2[C@@]2(Cl)C(Cl)=C(Cl)C3(Cl)C2(Cl)Cl)[C@]2(Cl)C(Cl)=C(Cl)C1(Cl)C2(Cl)Cl (some centres not stated)	i	i
O=C(Nc1ccc(N2CCOCC2)cc1)c1ccc2nc(-c3ccco3)c(-c3ccco3)nc2c1	i	i
CCCCC/C=C\C/C=C\C/C=C\C=C\C1CCCC(=O)O1 (configuration not stated)	i	i
Cc1oc2ncn(CC(C)C)c(=O)c2c1C(=O)NCCCN1CCCCC1C (configuration not stated)	i	i
Cn1cnc([N+](=O)[O-])c1Sc1nc(N)nc2c1ncn2[C@H]1C[C@H](O)[C@@H](CO)O1	i	i
N=P(N1CCOCC1)(N1CCOCC1)C12CC3CC(CC(C3)C1)C2	28µM	25µM
Cc1ccc(C(=O)N/N=C/c2cc(C)n(-c3ccc(Br)cc3)c2C)cc1[N+](=O)[O-]	i	20µM
SMILES	Cruzain Triton	Cruzain noTriton
CC(=O)NC(CC(C)C)C(=O)NC(Cc1ccccc1)C(N)=O (configuration not stated)	i	i
Cc1c(Cc2ccc3c(c2)OCO3)sc(NC(=O)c2ccccc2)c1C(N)=O	i	25µM
O=C(NCCc1ccccc1)c1ccc([N+](=O)[O-])cc1	i	i
CCCNC(=O)c1c(NC(=O)c2ccccc2F)sc2c1CCCCC2	i	i
CCCCCN1C(C(=O)c2ccccc2)=C(NC(=O)c2ccccc2Cl)c2ccccc2S1(=O)=O	i	10µM
Cn1cc(/C=C(\C#N)C(=O)Nc2ncc(Cc3cccc(Cl)c3)s2)c2ccccc21	i	7.94µM
COc1ccc2o/c(=N/NC(=S)Nc3ccccc3)c(C(N)=O)cc2c1	i	6.3µM
CCOc1cccc(C(=O)N(Cc2ccc(CC)cc2)C2CCS(=O)(=O)C2)c1 (configuration not stated)	i	?
CC(=O)N1CCc2c(sc3c2c(=O)n(CCc2ccccc2)c(=O)n3Cc2ccc(F)cc2)C1	i	?
O=C1CC(c2ccccc2)Cc2[nH]c(=O)c(-c3nc(-c4ccc(Cl)c(Cl)c4)cs3)cc21 (configuration not stated)	i	i
CCCN(CCC)C(=O)Cn1c(=O)n(Cc2ccc(C(=O)NCCc3ccc(OC)c(OC)c3)cc2)c(=O)c2ccccc21	i	i
Nc1ccc(Sc2cc(Cl)nc(N)n2)cc1	i	13µM
O=C(Nc1ccc2c(c1)CCC2)c1ccc(F)cc1	i	i
CC(=O)c1ccc(NC(=O)CCCN2C(=O)/C(=C/C(C)=C/c3ccccc3)SC2=S)cc1	i	32µM
COC(=O)c1c(Oc2ccc(OC)cc2)nnc(-c2ccccc2)c1-c1ccccc1	i	i
CCc1cccc(NC(=O)Cn2c(-c3ccc(F)cc3)cc(C(C)=O)c2C)c1	i	i
CCNc1ncc2nc(-c3ccc(Cl)cc3)c(=O)n(Cc3cccs3)c2n1	i	i
COc1ccc(N2C(=O)CC(Nc3ccc(C)cc3)C2=O)cc1 (configuration not stated)	i	?
Cc1c(C(=O)Nc2cccc(Cl)c2)sc2nc3n(c(=O)c12)N=C(c1cccc(Br)c1)CS3	i	i

Screening results: PubChem, National Center for Advancing Translational Sciences (NCATS)
